Experimental data from PubChem BioAssay (NCATS).
Where “and” joins values, the source holds several entries; their conditions need not be identical. Equal values may be shown once. Inconclusive results are not listed. Calls of active or inactive are those of the source. Unless noted, the call rests on the fitted dose curve.

What was measured:
[1] = molecular target: Estrogen receptor (Homo sapiens) (UniProt P03372); assay: qHTS assay for small molecule antagonists of estrogen receptor alpha signaling (AID 588513; active means well fitted curve in the direction sought with a large enough effect in the signal ratio, with a control signal flat, not every such curve was filed as active; the % refers to the signal ratio; further: on the % scale 0 is the no-effect control and ±100 the full control effect)
Chain of Estrogen receptor (Homo sapiens) (P03372 whole entry, looked up): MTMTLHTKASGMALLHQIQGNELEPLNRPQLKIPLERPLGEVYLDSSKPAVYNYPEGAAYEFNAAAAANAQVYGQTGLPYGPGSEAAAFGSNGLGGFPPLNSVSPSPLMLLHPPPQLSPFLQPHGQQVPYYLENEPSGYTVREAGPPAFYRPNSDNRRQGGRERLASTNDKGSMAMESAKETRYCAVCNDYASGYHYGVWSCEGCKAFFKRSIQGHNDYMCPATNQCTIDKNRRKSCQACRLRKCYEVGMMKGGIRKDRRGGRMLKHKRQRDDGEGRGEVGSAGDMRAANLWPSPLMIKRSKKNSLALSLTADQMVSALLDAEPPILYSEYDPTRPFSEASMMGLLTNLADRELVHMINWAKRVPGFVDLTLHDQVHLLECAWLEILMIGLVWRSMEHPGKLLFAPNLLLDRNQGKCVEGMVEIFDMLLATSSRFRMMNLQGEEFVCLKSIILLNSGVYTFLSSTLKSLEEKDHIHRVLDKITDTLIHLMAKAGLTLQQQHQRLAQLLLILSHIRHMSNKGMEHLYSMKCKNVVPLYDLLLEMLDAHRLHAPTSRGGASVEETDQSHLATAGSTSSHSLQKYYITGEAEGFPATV
Outline: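 Fluorescence from CCF4 substrate after 2 h at room temperature gave reporter activity; cells had been exposed to compound and 0.5nM 17-beta-estradiol for 18 h at 37 C. Hill-equation fitting yielded IC50 and maximal response.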

[2] = molecular target: Androgen receptor (Homo sapiens) (UniProt P10275); assay: qHTS assay for small molecule agonists of androgen receptor signaling (AID 588515; active means well fitted curve in the direction sought with a large enough effect in the signal ratio, with a control signal flat; the % refers to the signal ratio; further: on the % scale 0 is the no-effect control and ±100 the full control effect); settings: AR-UAS-bla HEK293, beta-lactamase ratio, agonist 16 h; activation: hits give high values
Chain of Androgen receptor (Homo sapiens) (P10275 whole entry, looked up): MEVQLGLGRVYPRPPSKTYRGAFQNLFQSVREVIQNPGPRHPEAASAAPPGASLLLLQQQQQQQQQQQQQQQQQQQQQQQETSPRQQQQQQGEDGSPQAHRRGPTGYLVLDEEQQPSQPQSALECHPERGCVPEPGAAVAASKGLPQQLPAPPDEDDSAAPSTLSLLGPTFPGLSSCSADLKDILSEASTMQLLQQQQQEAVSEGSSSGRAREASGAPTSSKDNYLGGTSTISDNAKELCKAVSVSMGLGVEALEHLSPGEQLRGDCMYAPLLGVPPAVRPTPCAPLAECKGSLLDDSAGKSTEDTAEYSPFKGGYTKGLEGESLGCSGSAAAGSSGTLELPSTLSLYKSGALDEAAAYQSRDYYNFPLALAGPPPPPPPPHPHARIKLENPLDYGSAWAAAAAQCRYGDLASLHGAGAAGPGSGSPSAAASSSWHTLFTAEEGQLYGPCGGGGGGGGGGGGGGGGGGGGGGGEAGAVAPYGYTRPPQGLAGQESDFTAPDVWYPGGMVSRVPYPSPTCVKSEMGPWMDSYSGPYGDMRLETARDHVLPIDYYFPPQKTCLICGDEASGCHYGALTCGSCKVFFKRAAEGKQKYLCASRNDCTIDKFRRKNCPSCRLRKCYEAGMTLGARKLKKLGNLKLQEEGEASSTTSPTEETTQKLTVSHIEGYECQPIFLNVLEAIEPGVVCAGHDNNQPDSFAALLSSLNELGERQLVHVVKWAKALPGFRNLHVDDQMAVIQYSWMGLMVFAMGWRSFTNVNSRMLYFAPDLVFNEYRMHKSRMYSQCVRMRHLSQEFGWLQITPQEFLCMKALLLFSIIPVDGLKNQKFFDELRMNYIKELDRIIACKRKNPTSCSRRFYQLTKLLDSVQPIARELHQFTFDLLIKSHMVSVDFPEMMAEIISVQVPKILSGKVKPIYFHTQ
Outline: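 Stimulation of an AR-responsive β-lactamase reporter in GripTite HEK293 cells was measured after 16 h compound exposure at 37 °C, via CCF4 fluorescence after 2 h RT. EC50 from Hill fits, normalized to R1881 at 30 nM.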

[3] = molecular target: Glucocorticoid receptor (Homo sapiens) (UniProt P04150); assay: qHTS assay for small molecule agonists of glucocorticoid receptor signaling (AID 588532; active means well fitted curve in the direction sought with a large enough effect in the signal ratio, with a control signal flat; the % refers to the signal ratio;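 further: 100% = dexamethasone at 0.1 µM and 0% = DMSO only wells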); settings: HeLa MMTV-bla, beta-lactamase ratio, agonist, 18 h; hits give high values; percent of dexamethasone control, DMSO zero
Chain of Glucocorticoid receptor (Homo sapiens) (P04150 whole entry, looked up): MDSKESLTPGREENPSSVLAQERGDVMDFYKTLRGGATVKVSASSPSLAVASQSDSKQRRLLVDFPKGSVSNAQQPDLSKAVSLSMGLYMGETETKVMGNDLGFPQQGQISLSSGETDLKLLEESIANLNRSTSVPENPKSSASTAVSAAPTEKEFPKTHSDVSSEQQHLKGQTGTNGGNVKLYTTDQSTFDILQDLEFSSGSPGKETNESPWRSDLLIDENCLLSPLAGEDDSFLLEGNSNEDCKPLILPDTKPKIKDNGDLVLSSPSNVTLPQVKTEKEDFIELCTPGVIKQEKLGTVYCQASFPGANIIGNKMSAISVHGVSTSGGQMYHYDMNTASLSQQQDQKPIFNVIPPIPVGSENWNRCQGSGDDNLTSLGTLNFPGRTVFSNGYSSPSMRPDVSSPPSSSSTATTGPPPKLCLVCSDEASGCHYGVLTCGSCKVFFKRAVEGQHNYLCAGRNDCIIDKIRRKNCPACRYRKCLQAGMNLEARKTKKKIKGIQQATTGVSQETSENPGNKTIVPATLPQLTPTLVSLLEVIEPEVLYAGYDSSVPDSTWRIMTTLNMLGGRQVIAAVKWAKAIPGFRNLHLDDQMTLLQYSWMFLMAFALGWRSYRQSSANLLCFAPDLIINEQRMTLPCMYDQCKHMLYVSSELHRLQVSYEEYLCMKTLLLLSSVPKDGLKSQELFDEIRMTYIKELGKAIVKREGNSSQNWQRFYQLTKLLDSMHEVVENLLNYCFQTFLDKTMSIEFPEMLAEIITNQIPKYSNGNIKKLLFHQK
Outline: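 Agonist-mode qHTS: GRE-driven beta-lactamase in HeLa cells exposed 18 h to titrated compounds (up to 92 uM), then CCF4 ratio read after 2 h at RT; Hill-fitted EC50, efficacy relative to 0.1 uM dexamethasone.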

[4] = molecular target: Thyroid hormone receptor beta (Homo sapiens) (UniProt P10828); assay: qHTS assay for small molecule antagonists of thyroid hormone receptor beta signaling (AID 588547; active means well fitted inhibition curve with a large enough effect in the signal ratio, with a control signal flat, not every such curve was filed as active; the % refers to the signal ratio;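 further: cells stimulated with 0.4 nM T3 agonist during compound exposure; series mostly up to about 77 µM; on the % scale 0 is the no-effect control and ±100 the full control effect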); settings: TR-UAS-bla HEK293, beta-lactamase ratio, antagonist mode, 18 h
Chain of Thyroid hormone receptor beta (Homo sapiens) (P10828 whole entry, looked up): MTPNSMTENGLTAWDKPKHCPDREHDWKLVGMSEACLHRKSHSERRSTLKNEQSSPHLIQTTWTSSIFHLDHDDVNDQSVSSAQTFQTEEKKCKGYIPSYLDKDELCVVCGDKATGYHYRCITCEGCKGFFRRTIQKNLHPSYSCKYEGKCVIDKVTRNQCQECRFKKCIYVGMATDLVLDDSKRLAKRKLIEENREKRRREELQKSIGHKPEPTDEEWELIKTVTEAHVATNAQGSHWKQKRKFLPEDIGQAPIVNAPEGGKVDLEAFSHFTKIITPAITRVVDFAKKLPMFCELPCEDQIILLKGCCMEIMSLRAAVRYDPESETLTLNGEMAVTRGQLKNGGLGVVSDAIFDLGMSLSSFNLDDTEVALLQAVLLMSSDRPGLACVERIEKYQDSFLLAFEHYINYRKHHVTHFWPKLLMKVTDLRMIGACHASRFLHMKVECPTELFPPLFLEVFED
Outline: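 Inhibition of T3-driven (0.4nM final) beta-lactamase reporter activity was measured over 0.59 nM to 92 uM compound after 18 h at 37 C. The cells were GripTite HEK293 TR-UAS-bla in charcoal/dextran-stripped serum, with CCF4 ratio read-out and IC50 from Hill fits.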

[5] = molecular target: Estrogen receptor (Homo sapiens) (UniProt P03372); assay: qHTS assay for small molecule agonists of estrogen receptor alpha signaling (AID 588514);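 further: 0% = vehicle only and 100% = reference agonist; nearly all actives have a fitted effect of over 70% in size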
Outline: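 Fluorescence from CCF4 cleavage reports ER-alpha-driven beta-lactamase expression in HEK 293 cells treated 18 hrs at 37 C. Data normalized to 17-beta-estradiol (20 nM) and DMSO, fitted to Hill equation.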

[6] = molecular target: Peroxisome proliferator-activated receptor gamma (Homo sapiens) (UniProt P37231); assay: qHTS assay for small molecule antagonists of peroxisome proliferator-activated receptor gamma signaling (AID 588537; active means well fitted inhibition curve with a large enough effect in the signal ratio, with a control signal flat, not every such curve was filed as active; the % refers to the signal ratio;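 further: reporter cells co-stimulated with 50 nM rosiglitazone agonist during compound treatment; % of control where 0% means no effect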)
Chain of Peroxisome proliferator-activated receptor gamma (Homo sapiens) (P37231 whole entry, looked up): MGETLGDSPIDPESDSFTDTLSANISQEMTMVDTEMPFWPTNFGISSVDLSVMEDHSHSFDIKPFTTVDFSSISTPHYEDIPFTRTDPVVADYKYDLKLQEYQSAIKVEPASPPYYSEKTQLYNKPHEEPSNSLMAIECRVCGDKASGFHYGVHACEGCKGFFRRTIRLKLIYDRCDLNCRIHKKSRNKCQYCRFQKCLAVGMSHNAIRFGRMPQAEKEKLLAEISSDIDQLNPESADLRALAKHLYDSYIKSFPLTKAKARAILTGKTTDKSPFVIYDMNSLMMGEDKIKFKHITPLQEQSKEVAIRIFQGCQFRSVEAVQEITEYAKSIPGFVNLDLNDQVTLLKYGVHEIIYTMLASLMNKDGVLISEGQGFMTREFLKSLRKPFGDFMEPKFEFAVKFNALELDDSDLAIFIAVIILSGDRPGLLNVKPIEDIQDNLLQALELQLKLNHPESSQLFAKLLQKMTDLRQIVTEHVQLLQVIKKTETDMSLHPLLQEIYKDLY
Outline: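 Cell-based beta-lactamase assay; GW9662 served as the antagonist control. Stimulation used rosiglitazone, final 50 nM, 16 h, 37 C.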

[7] = qHTS assay for small molecule agonists of the antioxidant response element (ARE) signaling pathway (AID 651741; active means well fitted activation curve with a large enough effect in the signal ratio; the % refers to the signal ratio; further: % of control where 0% means no effect)
Outline: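 Agonist activity is measured as ARE-driven beta-lactamase expression in a stable HepG2 reporter line, using 16 h compound treatment at 37 C and a FRET substrate fluorescence readout after 2 h.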

[8] = molecular target: Androgen receptor (Homo sapiens) (UniProt P10275); assay: qHTS assay for small molecule antagonists of androgen receptor signaling (AID 588516; active means well fitted curve in the direction sought with a large enough effect in the signal ratio, with a control signal flat, not every such curve was filed as active; the % refers to the signal ratio; further: on the % scale 0 is the no-effect control and ±100 the full control effect)
Outline: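 Cells were plated and incubated 5 h, compounds added in titration, then R1881 (10 nM final) as agonist. After 16 h at 37 C, CCF4 substrate was loaded for 2 h at room temperature and fluorescence measured.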

[9] = molecular target: Glucocorticoid receptor (Homo sapiens) (UniProt P04150); assay: qHTS assay for small molecule antagonists of glucocorticoid receptor signaling (AID 588533; active means well fitted inhibition curve with a large enough effect in the signal ratio, with a control signal flat, not every such curve was filed as active; the % refers to the signal ratio)
Outline: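 Antagonist-mode qHTS: compound titrations added to GRE-bla HeLa cells, then dexamethasone 2 nM final; 18 h, 37 C. CCF4 FRET fluorescence normalized to dexamethasone and DMSO; IC50 from Hill fit.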

[10] = molecular target: Bile acid receptor (Homo sapiens) (UniProt Q96RI1); assay: qHTS assay for small molecule antagonists of farnesoid X receptor signaling (AID 588526); further: on the % scale 0 is the no-effect control and ±100 the full control effect
Chain of Bile acid receptor (Homo sapiens) (Q96RI1 whole entry, looked up): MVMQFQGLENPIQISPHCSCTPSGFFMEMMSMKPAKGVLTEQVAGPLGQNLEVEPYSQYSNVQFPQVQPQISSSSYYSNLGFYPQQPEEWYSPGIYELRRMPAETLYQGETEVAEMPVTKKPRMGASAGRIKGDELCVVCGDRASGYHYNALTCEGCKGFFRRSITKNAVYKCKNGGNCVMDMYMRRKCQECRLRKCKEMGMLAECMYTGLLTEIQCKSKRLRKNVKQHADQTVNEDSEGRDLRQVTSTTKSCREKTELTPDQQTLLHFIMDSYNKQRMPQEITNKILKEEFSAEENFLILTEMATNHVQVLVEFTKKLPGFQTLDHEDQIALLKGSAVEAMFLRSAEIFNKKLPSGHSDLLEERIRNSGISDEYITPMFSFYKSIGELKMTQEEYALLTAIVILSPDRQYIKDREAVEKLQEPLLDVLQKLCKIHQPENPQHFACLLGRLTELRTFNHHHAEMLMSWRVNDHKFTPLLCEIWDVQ
Outline: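 Beta-lactamase reporter antagonist mode: HEK293T FXR-UAS-bla cells, titrated compound, CDCA stimulation, 16 h 37 C, CCF4 dye 2 h RT. Data normalized to CDCA 50 uM and DMSO; Hill-fit IC50.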

CCOC(=O)COc1cc(-n2ncc(C(F)(F)F)c(C)c2=O)c(F)cc1Cl
inactive: Potency [1] | activation [2] -1.68% | activation [3] 13.3% | activity change % (negative = inhibition) [4] -20.3%

CCOC(=O)CCCCCCCCC(=O)OCC
inactive: Potency [1] | Potency [5] | Potency [6] | Potency [7]

CCCCCCCCCCCCCCCCN(C)C
inactive: Potency [1] | activation [2] 8.77% | outcome [8] | activation [3] -11.7% | Potency [9]

CCOC(=O)c1ccccc1C
inactive: Potency [1] | Potency [10] | activation [3] 10.9% | Potency [9] | Potency [6] | Potency [7]

O=[N+]([O-])C(CO)(CO)CO
inactive: Potency [1] | Potency [5] | Potency [6]

COC(=O)c1ccc(C(=O)OC)cc1
inactive: Potency [1] | Potency [5] | Potency [7]

C=C(C)C(=O)OCCC[Si](OC)(OC)OC
inactive: Potency [1] | Potency [9] | activity change % (negative = inhibition) [4] 2.39% | Potency [7]

O=S(=O)(O)c1ccc(N=Nc2c(O)ccc3cc(S(=O)(=O)O)ccc23)cc1
inactive: Potency [1] | Potency [5] | activity change % (negative = inhibition) [4] -13.9%

OCC(CO)(CO)COCC(CO)(CO)CO
inactive: Potency [1] | Potency [5] | Potency [6] | activity change % (negative = inhibition) [4] -4.48% | Potency [7]

CN(C)C(=O)Nc1ccccc1
inactive: Potency [1] | Potency [5] | Potency [6] | activity change % (negative = inhibition) [4] -24.6%

CC(C)(C)c1ccc(O)c(C(C)(C)C)c1
inactive: Potency [1] | Potency [10] | activation [3] -9.25% | Potency [9] | Potency [6] | activity change % (negative = inhibition) [4] 5.44%

NCCCCCCCCCCC(=O)O
inactive: Potency [1] | activation [2] 0.655% | outcome [8] | Potency [10] | Potency [9] | Potency [6] | activity change % (negative = inhibition) [4] -1.93%

O=S(=O)(O)c1cc(S(=O)(=O)O)c2c(N=Nc3ccccc3)c(O)ccc2c1
inactive: Potency [1] | Potency [9] | activity change % (negative = inhibition) [4] -8.36% | Potency [7]

CSC(=O)c1cccc2nnsc12
inactive: Potency [1] | activation [2] -3.36% | outcome [8] | activation [3] -11.5% | Potency [6]

CC(C)(C)c1n[nH]c(=O)n(N)c1=O
inactive: Potency [1] | activation [2] 8.74% | outcome [8] | Potency [10] | activation [3] 14.6% | Potency [9] | Potency [6] | activity change % (negative = inhibition) [4] 0.427% | Potency [7]

c1ccc2cc3c(ccc4ccccc43)cc2c1
inactive: Potency [1] | Potency [10] | Potency [6] | activity change % (negative = inhibition) [4] -17.7%

CCCCCCCCCCCCO
inactive: Potency [1] | Potency [10] | Potency [6] | activity change % (negative = inhibition) [4] -1.52% | Potency [7]

COc1ccc(OC)c(OC)c1
inactive: Potency [1] | activation [3] 0.211% | activity change % (negative = inhibition) [4] 7.13% | Potency [7]

Cc1ccc(Cl)cc1Cl
inactive: Potency [1] | activation [3] -2.65% | Potency [9]

C[Si](C)(C)N[Si](C)(C)C
inactive: Potency [1] | activation [3] -9.44% | Potency [9] | Potency [6] | activity change % (negative = inhibition) [4] -1.93%

CCCCCCCC(=O)OC
inactive: Potency [1] | Potency [5] | activity change % (negative = inhibition) [4] 13.2% | Potency [7]

Cn1sccc1=O
inactive: Potency [1] | Potency [10] | activation [3] 2.87% | Potency [9] | activity change % (negative = inhibition) [4] -11.2%

CC(=O)OC(C)(C)C1CC=C(C)CC1 (stereo not given)
inactive: Potency [1] | Potency [5] | Potency [6] | activity change % (negative = inhibition) [4] -6.17% | Potency [7]

CC(=O)OC1CCC(C(C)(C)C)CC1 (stereo not given)
inactive: Potency [1] | activation [2] 3% | outcome [8] | activation [3] -9.53% | Potency [9] | activity change % (negative = inhibition) [4] 5.89% | Potency [7]

CCCCOCC(C)OCC(C)O (stereo not given)
inactive: Potency [1] | Potency [5] | Potency [6] | activity change % (negative = inhibition) [4] -10.2%

CCCCCCCCC(=O)O
inactive: Potency [1] | activation [3] 1.63% | Potency [9] | activity change % (negative = inhibition) [4] 3.07%

CCCCOCCOCCOCCO
inactive: Potency [1] | Potency [5] | Potency [7]

CC1(C)C(C=C(Cl)Cl)[C@H]1C(=O)OCc1cccc(Oc2ccccc2)c1 (stereo not given in full)
inactive: Potency [1] | activation [2] -0.893% | outcome [8] | activity change % (negative = inhibition) [4] 5.41%

CC1(C)C(=O)NC(=O)N1CO
inactive: Potency [1] | activation [3] -5.05% | Potency [9] | Potency [6]

OCCC(F)(F)C(F)(F)C(F)(F)C(F)(F)C(F)(F)C(F)(F)C(F)(F)C(F)(F)F
inactive: Potency [1] | activation [2] 13.8% | outcome [8] | Potency [7]

C=CC(=O)NC(C)(C)CS(=O)(=O)O
inactive: Potency [1] | Potency [5] | Potency [6] | activity change % (negative = inhibition) [4] 13.1% and 23.4%

Cc1ccc(C(C)(C)C)c(O)c1
inactive: Potency [1] | Potency [10] | Potency [6]

CCCOC(=O)c1ccc(C(=O)OCCC)nc1
inactive: Potency [1] | activation [2] -11.4% | outcome [8] | Potency [10] | activation [3] -11.2% | Potency [6]

C[Si]1(C)N[Si](C)(C)N[Si](C)(C)N1
inactive: Potency [1] | Potency [5] | Potency [6] | activity change % (negative = inhibition) [4] 17.9% | Potency [7]
